Measurements from PubChem BioAssay (Tox21).
Results filed as inconclusive are left out. A call without a number means that no potency is given here. Activity calls are given as the source filed them. Calls come from the whole dose curve; as a rule, active = well fitted activation curve with a large enough effect in the repeat runs; inconclusive = weak or mixed curves; inactive = flat fitted curve, though single readings scatter.

assay: A CellTox Green Cytotoxicity Assay to monitor cytotoxicity in HEK293 cells - 16 hour (AID 1224888); settings: CellTox Green fluorescence; series mostly up to 76.8 µM; note: nearly all actives have a fitted effect of over 35% in size
Text: National Center for Advancing Translational Sciences [NCATS]
NIH Chemical Genomics Center [NCGC]
U.S. Environmental Protection Agency [EPA]
National Institutes of Environmental Health Sciences [NIEHS]
National Toxicology Program [NTP]
Cell-based models are critical for drug discovery. Determining the natural cytotoxic effects resulting from test compounds is an essential research activity. A CellTox Green Cytotoxicity Assay to monitor cytotoxicity in real time of continues cell culture during 40 hours of the compound treatment was used to screen Tox21 10K library compounds in Hek293 cells. CellTox Green Cytotoxicity Assay is a nonlytic, homogeneous, biofluorescent method to measure cytotoxicity in cell culture after experimental manipulation. The assay system uses a proprietary asymmetric cyanine dye that is excluded from viable cells but preferentially stains the dead cell's DNA. […] Viable cells produce no appreciable increases in fluorescence. Therefore, the fluorescence signal produced by the binding interaction with dead cell DNA is proportional to cytotoxicity.
The mixture of Hek293 cell suspension and reagents were dispensed at 600cells/6 ul/well in 1536-well tissue culture treated black solid bottom plates using a Multidrop dispenser. After the assay plates were incubated at a 37 C/5% CO2 incubator for 5 hours, 23 nL of compounds dissolved in DMSO, positive and negative controls was transferred to the assay plate by a pintool work station. The plates were incubated at 37 C for 40 hours. The fluorescence intensity were measured at 0h, 8h, 16h, 24h, 32h and 40h time points using ViewLux plate reader during compound treatment.

SMILES	Potency	activity change
O=Cc1ccc(O)c(O)c1O	inactive	–
Cc1cccc(C)c1NC(=O)CN1CCCCCC1	inactive	–
CCCCNc1ccc(C(=O)OCCN(CC)CC)cc1	inactive	–
Cc1c[nH]c(=S)[nH]c1=O	inactive	–
Cc1ccc([N+](=O)[O-])cc1Cl	inactive	–
CCOc1ccc(OCC)c(Cl)c1	inactive	–
O=C(O)C(=O)Cc1c[nH]c2ccccc12	inactive	–
CCCCCCC	inactive	–
COc1ccccc1N1CCN(CCCNc2cc(=O)n(C)c(=O)n2C)CC1	inactive	–
CC(C)(C)C1CCCCC1=O (stereo not given)	inactive	–
Cc1ncc(CO)c(CN)c1O	inactive	–
Cc1onc(-c2ccccc2)c1C(=O)Cl	inactive	–
O=C1CCN(c2ccccc2)N1	inactive	–
CC(C)C[C@H](NC(=O)OCC1c2ccccc2-c2ccccc21)C(=O)O	inactive	–
Cc1ccc(C(C)C)cc1O	inactive	–
Cc1ccc(C)c(N)c1	inactive	–
CN(C)C(=O)NC1(c2ccccc2)CCN(CCC[C@]2(c3ccc(Cl)c(Cl)c3)CCCN(C(=O)c3ccccc3)C2)CC1	–	-0.407% [at 15.8 µM, hits give high values] (inactive)
COC(=O)N[C@H](C(=O)N[C@@H](Cc1ccccc1)[C@@H](O)CN(Cc1ccc(-c2ccccn2)cc1)NC(=O)[C@@H](NC(=O)OC)C(C)(C)C)C(C)(C)C	inactive	–
O=C(O)CN(CCN(CC(=O)O)CC(=O)O)CCN(CC(=O)O)CC(=O)O	–	12.4% [at 15.8 µM, hits give high values] (inactive)
FC(F)(F)C(Cl)(Cl)Cl	inactive	–

SMILES	Potency	activity change
Nc1ccc(Oc2ccc(N)c(N)c2)cc1	inactive	–
CN(C)CCOc1ccccc1Cc1ccccc1	inactive	–
OCC(CBr)(CBr)CBr	inactive	–
CCCCCOc1ccc(C2SC(=O)NC2=O)cc1OCC (stereo not given)	inactive	–
CN1C(=O)CC(c2ccccc2)C1=O (stereo not given)	inactive	–
CCCCNCCCC	inactive	–
CCOc1ccc2nc(N)sc2c1	inactive	–
O=C1Nc2ccc([N+](=O)[O-])cc2C1=O	inactive	–
NCCCN1CCN(CCCN)CC1	inactive	–
Cc1cc2c(s1)Nc1ccccc1N=C2N1CCN(C)CC1	inactive	–
CCCC1CCC(=O)O1 (stereo not given)	inactive	–
CCC/C=C/CO	inactive	–
CCCNC(C)C(=O)Nc1c(C)csc1C(=O)OC (stereo not given)	inactive	–
COc1ccc2nc(NC(=O)Nc3ccccc3)sc2c1	inactive	–
CCCCCCOc1ccc(N)cc1	inactive	–
CCCCNc1cc(C(=O)O)cc(S(N)(=O)=O)c1Oc1ccccc1	inactive	–
CC(C)(C)c1cccc(O)c1	inactive	–
CN(CCCN1c2ccccc2CCc2ccccc21)CC(=O)c1ccc(Cl)cc1	inactive	–
Oc1ccccc1C=NCc1ccccc1	inactive	–
CC1=CC(=O)CC(C)(C)C1=O	inactive	–
